Test results from PubChem BioAssay AID504848 (National Center for Advancing Translational Sciences (NCATS), 2011).
Values joined by “and” are separate entries in the source; they are usually repeats but may differ in a detail not shown here. Equal values may be shown once. Screen size: about 2,300 compounds; about 1,400 (61%) were called active. Not shown: some 29% with an inconclusive outcome. The set was probably picked from earlier hits. The list shows a part of the results. Unmarked numbers belong to inactive results. The call rests on the fitted dose curve; in most records, active means well fitted inhibition curve with a large enough effect; inconclusive means small, poorly fitted or top-dose-only effect, or effect the other way; inactive means no such curve, though single readings can be large or run the other way.

assay: Confirmation screen for delayed death inhibitors of the malarial parasite plastid, 96 hour incubation; further: nearly all actives have a fitted effect of over 60% in size; settings: P. falciparum luciferase growth in erythrocytes; series mostly up to 28.7 µM; activity change, negative = inhibition: at the top concentration
From the text: The goal of this screen is to discover new antimalarial compounds that act by inhibiting the development of the apicoplast in the malarial parasite Plasmodium falciparum. The biochemical processes that make this organelle essential for erythrocytic stage parasites are not well understood. However, antibiotics, such as azithromycin and tetracycline, which target the apicoplast translational machinery, have a potent antimalarial effect. […] We have developed a cell-based assay that measures parasite growth based on the expression of an integrated copy of a firefly luciferase reporter. To detect small molecules that cause this "delayed death phenotype, erythrocytes infected with the luciferase-expressing parasites were incubated with compounds for either one or two generations, corresponding to 48 and 96 hours, respectively. Compounds that inhibit parasite growth in the second generation, but not the first, should be enriched in antimalarials that target the apicoplast. Growth inhibition is detected by a decrease in luciferase activity. MLPCN Grant: R21 NS059500 Assay Provider: David Fidock and Eric Ekland, Columbia University Keywords: NIH Roadmap, MLPCN, MLI, MLSMR, qHTS, NCGC, qHTS, malaria, luciferase, viability
Four microliters of culture medium (RPMI 1640 with 0.5% w/v Albumax (GIBCO), 24 mM sodium bicarbonate and 10 ug/mL gentamycin) were dispensed by a Multi-drop Combi into white solid 1536-well plates (Grenier) and 23 nL compound was added by a pin tool. Four microliters of infected erythrocytes (2% hematocrit, 0.1% parasitemia final concentration) in culture medium were dispensed and the plates incubated for 96 hours at 37 C in 5% CO2. Two microliters of luciferase detection reagent was added and luminescence was detected by a ViewLux (PerkinElmer) reader
On the % scale 0 is the no-effect control and ±100 the full control effect; potency means the concentration at half of the fitted maximal effect.

Q: With O=C1/C(=C/c2ccccc2)C[C@@]2(O)[C@H]3Cc4ccc(O)c5c4[C@@]2(CCN3CC2CC2)C1O5 (some centres undefined) as the compound, how does the Potency read?
A: The Potency was 5.01 µM (active).

Q: Which “activity change, negative = inhibition” value does the source give for C[C@@H]1O[C@@H](O[C@H]2C[C@@H](O)[C@]3(CO)[C@@H]4C(CC[C@]3(O)C2)[C@@]2(O)CC[C@H](C3COC(=O)C3)[C@@]2(C)C[C@H]4O)[C@H](O)[C@H](O)[C@H]1O (some centres undefined) here?
A: The value was -24%.

Q: For CC[C@H]1CN2CCc3cc(OC)c(OC)cc3C2C[C@@H]1C[C@H]1NCCc2cc(OC)c(OC)cc21 (some centres undefined), which Potency is on record?
A: Its Potency is 0.0501 µM (active).

Q: With O=C(CCl)Nc1nccs1 as the compound, how does the Potency read?
A: Its Potency is 6.31 µM (active).

Q: For COc1ccc(-c2cc(-c3ccccc3)[n+](C)c(-c3ccccc3)c2)cc1, which Potency is on record?
A: The Potency was 2 µM (active).

Q: With CCCNS(=O)(=O)c1ccc(OCC(=O)N2CCN(Cc3ccc4c(c3)OCO4)CC2)c(C)c1 as the compound, how does the Potency read?
A: Its Potency is 11.2 µM (active).

Q: For COc1cccc(-n2c(CN3CCN(C)CC3)nc3ccc([N+](=O)[O-])cc3c2=O)c1, which Potency is on record?
A: The Potency was 15.8 µM (active).

Q: Which Potency does the source give for C[C@@H]1C[C@@H]([C@H](O)CC2CC(=O)NC(=O)C2)C(=O)[C@@H](C)C1 here?
A: Its Potency is 0.794 µM (active).

Q: With Cc1ccc(-c2nc(NC(=O)c3ccc(S(=O)(=O)N(CCC#N)CCC#N)cc3)sc2-c2ccccc2)cc1 as the compound, how does the Potency read?
A: Its Potency is 11.2 µM (active).

Q: For C=C[C@H]1CN2CC[C@H]1C[C@@H]2[C@@H](O)c1ccnc2ccccc12, which Potency is on record?
A: Its Potency is 0.199 µM (active).

Q: For O=C1NC(=O)N(c2ccccc2)C(=O)/C1=C/C=C/c1ccco1, which “activity change, negative = inhibition” value is on record?
A: The value was -22.6%.

Q: Which “activity change, negative = inhibition” value does the source give for CC(C)c1ccc(N2C(=O)NC(=O)/C(=C\C=C\c3ccco3)C2=O)cc1 here?
A: Its value is -9.71%.

Q: Which “activity change, negative = inhibition” value does the source give for COc1cc(C(=O)N/N=C/C23CC[C@@H](O)CC2(O)CC[C@@H]2[C@@H]3CCC3(C)C(C4=CC(=O)OC4)CCC23O)ccc1O (some centres undefined) here?
A: The value was -32%.

Q: For C=C1C(O)[C@@H]2O[C@]3(CC[C@H](/C=C/C(C)[C@@H]4CC(C)=CC5(O[C@H](C[C@@](C)(O)C(=O)O)CCC5O)O4)O3)CC[C@H]2O[C@@H]1C(O)CC(C)[C@H]1OC2(CCCCO2)CCC1C (some centres undefined), which Potency is on record?
A: Its Potency is 0.0631 µM (active).

Q: With CCOP(=O)(OCC)C(O)c1ccc(OC)cc1OC (centres undefined) as the compound, how does the “activity change, negative = inhibition” value read?
A: The value was 9.71%.

Q: Which Potency does the source give for O=[N+]([O-])c1cccc2c([As](=O)(O)O)cccc12 here?
A: The Potency was 1.12 µM (active).

Q: Which Potency does the source give for CCC(C(=O)N1CCC2(CC1)OCCO2)n1c2ccccc2c2nc(=O)cc(C)n21 (centres undefined) here?
A: Its Potency is 11.2 µM (active).

Q: Which Potency does the source give for CC(C)c1oc(=O)cc2c1[C@@H](O)[C@H]1OC(=O)[C@@]3(C)CC[C@@H](O)[C@@]2(C)C13 (some centres undefined) here?
A: Its Potency is 7.94 µM (active).

Q: For COc1ccc(-n2c(C)cc(C(=O)C[N+]34CCN(CC3)CC4)c2C)cc1, which Potency is on record?
A: Its Potency is 12.6 µM (active).

Q: For CCN(CC)Cc1cc(Nc2ccnc3cc(Cl)ccc23)ccc1O, which Potency is on record?
A: The Potency was 89.1 nM (active) and 22.4 nM (active).

Q: Which “activity change, negative = inhibition” value does the source give for CC12CC[C@H]3[C@@H](CCC4(O)C[C@H](O)CCC34/C=N/NC(=O)c3ccccc3F)C1(O)CCC2C1=CC(=O)OC1 (some centres undefined) here?
A: Its value is -94.9%.

Q: With C=CCn1c(O)c(N=Nc2c(C)n(C)n(-c3ccccc3)c2=O)c(=O)[nH]c1=S as the compound, how does the Potency read?
A: Its Potency is 6.31 µM (active).

Q: With CC(C)(C)C(=O)C(Oc1ccc(Cl)cc1)n1ccnc1 (centres undefined) as the compound, how does the Potency read?
A: Its Potency is 14.1 µM (active).

Q: Which Potency does the source give for C[n+]1c(-c2ccccc2)cc(-c2ccc(Cl)cc2)cc1-c1ccccc1 here?
A: The Potency was 0.891 µM (active).

Q: For CC(C)CCOP(N)(=O)Oc1ccccc1 (centres undefined), which Potency is on record?
A: Its Potency is 3.98 µM (active).

Q: Which Potency does the source give for CC[C@H]1CN2CCc3cc(OC)c(OC)cc3[C@@H]2C[C@@H]1C[C@H]1NCCc2cc(OC)c(OC)cc21 here?
A: Its Potency is 0.224 µM (active).

Q: For CC[C@H]1CN2CCc3cc(OC)c(OC)cc3[C@H]2C[C@@H]1C[C@@H]1NCCc2cc(OC)c(OC)cc21, which Potency is on record?
A: The Potency was 0.501 µM (active).

Q: Which Potency does the source give for CN(C)c1ccc(C(=O)N/N=C/C23CC[C@@H](O)CC2(O)CC[C@@H]2[C@@H]3CCC3(C)C(C4=CC(=O)OC4)CCC23O)cc1 (some centres undefined) here?
A: The Potency was 12.6 µM (active).

Q: With CC(=O)N1CC(=O)Nc2ccc(Cl)cc2C1c1ccccc1 (centres undefined) as the compound, how does the “activity change, negative = inhibition” value read?
A: The value was -21.6%.

Q: For COC(=O)C1=C(c2ccccc2OCc2ccccc2)C[C@@H]2CC[C@H]1N2C(=O)NCCOc1ccc(OC)cc1, which Potency is on record?
A: The Potency was 12.6 µM (active).

Q: Which Potency does the source give for C[n+]1c2cc(N)ccc2cc2ccc(N)cc21 here?
A: The Potency was 0.562 µM (active).

Q: With C=C1C(=O)O[C@@H]2C[C@@H](C)[C@@H]3C=CC(=O)[C@@]3(C)[C@@H](OC(=O)CC(=O)O[C@H]3[C@@H]4C(=C)C(=O)O[C@@H]4C[C@@H](C)[C@@H]4C=CC(=O)[C@]43C)[C@H]12 as the compound, how does the Potency read?
A: The Potency was 0.0282 µM (active).

Q: For C[C@@H]1CC[C@H]2[C@@H](C)C(=O)O[C@@H]3OC4(C)CC[C@@H]1C32OO4 (some centres undefined), which Potency is on record?
A: Its Potency is 0.0398 µM (active).

Q: With C[C@H]1C[C@@H](C)C(=O)[C@@H]([C@H](O)CC2CC(=O)NC(=O)C2)C1 as the compound, how does the Potency read?
A: Its Potency is 0.0316 µM (active).

Q: Which Potency does the source give for CCOc1cc2c(cc1OCC)-n1cccc1C(c1ccccc1F)NC2 (centres undefined) here?
A: The Potency was 5.01 µM (active).

Q: Which “activity change, negative = inhibition” value does the source give for Cn1c(O)c(C=NC2C(=O)C3(C)CCC2C3(C)C)c(=O)n(C)c1=O (centres undefined) here?
A: Its value is 9.58%.

Q: For CN1CCc2cc3c(c4c2C1Cc1ccccc1-4)OCO3 (centres undefined), which Potency is on record?
A: Its Potency is 0.562 µM (active).

Q: For CN1C2CCC1/C(=C/c1ccccn1)C(=O)/C2=C\c1ccccn1, which Potency is on record?
A: The Potency was 0.158 µM (active).

Q: With O=C(NC1CC2CCCC(C1)N2)c1ccccc1 (centres undefined) as the compound, how does the Potency read?
A: Its Potency is 5.01 µM (active).

Q: With Oc1ccc(-[n+]2c(-c3ccccc3)cc(-c3ccccc3)cc2-c2ccccc2)cc1 as the compound, how does the Potency read?
A: Its Potency is 0.0794 µM (active).

Q: With C=C1C(=O)O[C@@H]2C[C@@H](C)[C@@H]3C=CC(=O)[C@@]3(C)[C@@H](O)[C@H]12 as the compound, how does the Potency read?
A: Its Potency is 2 µM (active).

Q: For COc1ccc(Cn2c(N)c(C(=O)NCc3ccco3)c3nc4ccccc4nc32)cc1, which Potency is on record?
A: Its Potency is 3.98 µM (active).

Q: With CCn1c(=O)oc2cc(NC(=O)CCl)ccc21 as the compound, how does the Potency read?
A: Its Potency is 2 µM (active).

Q: Which Potency does the source give for CC1=CC2/C=C(\C)CCC(O)C(O)/C=C/C(=O)C23C(=O)NC(CC(C)C)C3C1C (centres undefined) here?
A: Its Potency is 12.6 µM (active).

Q: With C[C@@H]1CC[C@H]2[C@@H](C)C(=O)O[C@@H]3O[C@@]4(C)CC[C@@H]1[C@]32OO4 as the compound, how does the Potency read?
A: The Potency was 0.0398 µM (active).

Q: With Cc1cc2ccccn2c1C(C[N+](=O)[O-])c1c(F)cccc1Cl (centres undefined) as the compound, how does the Potency read?
A: The Potency was 12.6 µM (active).

Q: Which Potency does the source give for COC(=O)c1nc(-c2ccc3c(n2)C(=O)C(N)=C(OC)C3=O)c(N)c(-c2ccc(OC)c(OC)c2O)c1C here?
A: The Potency was 0.251 µM (active).

Q: With Cc1ccc(C(C)C)c(OCC(=O)N2CCN(Cc3nc4cc([N+](=O)[O-])ccc4n3C)CC2)c1 as the compound, how does the “activity change, negative = inhibition” value read?
A: Its value is -11.1%.

Q: Which Potency does the source give for C/C1=C\[C@@H](C)C/C=C/[C@H]2[C@@H]3O[C@]3(C)[C@@H](C)[C@H]3[C@H](Cc4c[nH]c5ccccc45)NC(=O)[C@]32C(=O)/C=C/C(=O)[C@@H]1O here?
A: Its Potency is 0.891 µM (active).

Q: With CC[n+]1c(-c2ccccc2)c2cc(N)ccc2c2ccc(N)cc21 as the compound, how does the Potency read?
A: The Potency was 0.0282 µM (active).

Q: For Cc1ccc(N2C(=O)NC(=O)/C(=C\C=C\c3ccco3)C2=O)cc1, which “activity change, negative = inhibition” value is on record?
A: Its value is -0.857%.

Q: Which Potency does the source give for O=C(/C=C/c1cccs1)c1cc(Cl)ccc1OC(=O)N1CCOCC1 here?
A: Its Potency is 11.2 µM (active).

Q: With CN1C[C@H](C(=O)N[C@]2(C)O[C@@]3(O)[C@@H]4CCCN4C(=O)[C@H](Cc4ccccc4)N3C2=O)C[C@@H]2c3cccc4[nH]cc(c34)C[C@H]21 as the compound, how does the Potency read?
A: Its Potency is 2.24 µM (active).

Q: Which Potency does the source give for C[C@@H]1C[C@@H]2O[C@H]2/C=C\C=C\C(=O)Cc2c(Cl)c(O)cc(O)c2C(=O)O1 here?
A: The Potency was 7.08 µM (active).

Q: Which Potency does the source give for Cn1c(=O)oc2cc(NC(=O)CCl)ccc21 here?
A: The Potency was 0.794 µM (active).

Q: For O=C(CN1CC=C(c2ccccc2)CC1)NC(=O)NCc1ccccc1, which “activity change, negative = inhibition” value is on record?
A: The value was -23%.

Q: With Fc1ccc(C[n+]2c(-c3ccccc3)cc(-c3ccccc3)cc2-c2ccccc2)cc1 as the compound, how does the Potency read?
A: The Potency was 2 µM (active).

Q: Which Potency does the source give for C[C@@H]1CC2(CCCC[N+]2(C)C)C[C@H]1C here?
A: The Potency was 14.1 µM (active).

Q: With O=c1oc2ccccc2c(O)c1[C@H]1c2ccc(O)cc2Oc2c1c(=O)oc1ccccc21 as the compound, how does the “activity change, negative = inhibition” value read?
A: Its value is 18%.
